Active and inactive are the calls of the source. How the source made its calls: active means hit-call score of the fitted dose curve at least 0.9, where 1 is the maximum; inactive means score below 0.9.
assay: APR_HepG2_CellLoss_72hr: Apredica 72-hour HepG2 Assay for Cell Loss (AID 2282915); settings: high-content imaging
Method: APR_HepG2_72hr is a cell-based, multiplexed-readout assay that uses HepG2, a human liver cell line, with measurements taken at 72 hours after chemical dosing in a 384-well plate.APR_HepG2_CellLoss_72hr is one of 10 assay component(s) measured or calculated from the APR_HepG2_72hr assay. It is designed to make measurements of cell number, a form of viability reporter, as detected with fluorescence intensity signals by HCS Fluorescent Imaging technology.Data from the assay component APR_HepG2_CellLoss_72hr was analyzed into 1 assay endpoint. This assay endpoint, APR_HepG2_CellLoss_72hr, was analyzed with bidirectional fitting relative to DMSO as the negative control and baseline of activity. Using a type of viability reporter, measures of all nuclear dna for gain or loss-of-signal activity can be used to understand the viability at the cellular-level. Furthermore, this assay endpoint can be referred to as a secondary readout, because this assay has produced multiple assay endpoints where this one serves a viability function. To generalize the intended target to other relatable targets, this assay endpoint is annotated to the cell cycle intended target family, where the subfamily is proliferation.
Cells were treated with dimethyl sulfoxide (DMSO) as a solvent control at a final concentration of 0.5% v/v or with compounds in DMSO with a resulting final DMSO concentration of 0.5% v/v. Compound treatment was done at concentrations of 0.39, 0.78, 1.56, 3.12, 6.24, 12.5, 25, 50, 100, and 200 uM in duplicate on each plate. Cells were treated with compounds for 1, 24, or 72 hr. Carbonyl […] m-chloro-phenylhydrazone (CCCP) and taxol were used as positive controls for mitochondrial function and cytoskeletal stability, respectively; DMSO served as the negative control for this experiment. Cells were fixed by the direct addition of 50 uL formaldehyde in Hank's Balanced Salt Solution (HBSS) to a final concentration of 3.7%. After incubation in the fixation medium for 30 min at room temperature (293-298 K), cells were rinsed twice with HBSS and treated with cell permeabilization buffer (16 uL of 0.5% Triton X-100) for 10 min at room temperature (293-298 K) before labeling. For mitochondrial membrane potential and mitochondrial measurements, pre-fixed cells were incubated with 50 uL of MitoTracker Red CMXRos (Invitrogen) at a concentration of 250 nM for 30 min before fixation. In the remaining cases, post-fixed cells were labeled by incubation with a multiplexed mixture of primary antibodies in HBSS for 60 min at room temperature (293-298 K) to detect immunoreactivity of c-Jun (1:500), phospho-histone H3 (1:100), phospho-histone H2A.x (1:200), p53 (1:400), alpha-tubulin (1:200) and Hoechst 33342 (2 ug/mL). Cells were labeled for multiplexed imaging on two separate plates: a) Hoechst 33342, MitoTracker Red, phospho-histone H3, and alpha-tubulin, and b) Hoechst 33342, phospho-histone H2A.x, and c-Jun. A final rinse with HBSS (50 uL) was performed before analysis. The primary and secondary antibodies for the proteins were phospho-histone H3 (rabbit anti-phospho-histone H3 and FITC-donkey anti-rabbit IgG), phospho-histone H2A.x (mouse anti-phospho-histone H2A.x and FITC-donkey anti-mouse IgG), c-Jun (rabbit anti-phospho-c-Jun and Cy3-donkey anti-rabbit IgG), p53 (sheep anti-p53 and Cy5-donkey anti-sheep IgG), alpha-tubulin (mouse anti-alpha-tubulin and Cy5-donkey anti-mouse IgG). These antibodies are available as the CellCiphr HepG2 assay kit (Millipore).Digital images of each well were captured using a Cellomics ArrayScan VTI (Thermo Scientific Cellomics) (0.8 NA objective, 0.63x optical coupler, and XF-93 filter set) at 20x magnification. The images were acquired using the autofocus feature of the ArrayScan instrument, which entails the following steps. First, the camera focuses on channel 1 (Hoechst 33342), where nuclei are identified. Second, a Z offset of 1 um is used for capturing mitochondria (MitoTracker Red). […]

| Structure (SMILES) | AC50 | outcome |
| --- | --- | --- |
| Cc1cc(C2CC2)nc(Nc2ccccc2)n1 | 75.7 µM (active) |  |
| CC(COc1ccc(Oc2ccccc2)cc1)Oc1ccccn1 (stereo not given) | 49.2 µM (active) |  |
| CON=C(C(=O)OC)c1ccccc1CON=C(C)c1cccc(C(F)(F)F)c1 | 3.36 µM (active) |  |
| CSC1=N[C@@](C)(c2ccccc2)C(=O)N1Nc1ccccc1 | 12.2 µM (active) |  |
| CCCCN(CC)c1c([N+](=O)[O-])cc(C(F)(F)F)cc1[N+](=O)[O-] | 84.6 µM (active) |  |
| Nc1c(Cl)cc([N+](=O)[O-])cc1Cl | 95.3 µM (active) |  |
| CCc1cnc(C2=NC(C)(C(C)C)C(=O)N2)c(C(=O)O)c1 (stereo not given) |  | inactive |
| C[N+]1(C)CCCCC1 |  | inactive |
| COc1ccc(C(=CC(=O)N2CCOCC2)c2ccc(Cl)cc2)cc1OC | 31.1 µM (active) |  |
| CCCOc1nn(C(=O)NS(=O)(=O)c2ccccc2C(=O)OC)c(=O)n1C |  | inactive |
| COP(=O)(OC)OC(Br)C(Cl)(Cl)Br (stereo not given) | 29.7 µM (active) |  |
| CCc1cccc(C)c1N(C(=O)CCl)C(C)COC (stereo not given) | 106 µM (active) |  |
| CCOP(=S)(OCC)SCCSCC |  | inactive |
| FC(F)C(F)(F)OCC(Cn1cncn1)c1ccc(Cl)cc1Cl (stereo not given) | 99.9 µM (active) |  |
| CN(C)[C@@H]1C(=O)C(C(N)=O)=C(O)[C@@]2(O)C(=O)C3=C(O)c4c(O)cccc4[C@@](C)(O)[C@H]3[C@H](O)[C@@H]12 |  | inactive |
| CCOP(=S)(OCC)Oc1ccc2c(C)c(Cl)c(=O)oc2c1 | 49.1 µM (active) |  |
| CCOP(=O)(OCC)Oc1cc(C)nc(C(C)C)n1 |  | inactive |
| C#CC(C)(C)NC(=O)c1cc(Cl)cc(Cl)c1 | 69.1 µM (active) |  |
| C#CCC1=C(C)C(OC(=O)C2C(C=C(C)C)C2(C)C)CC1=O (stereo not given) |  | inactive |
| O=c1ccc(=O)[nH][nH]1 |  | inactive |

| Structure (SMILES) | AC50 | outcome |
| --- | --- | --- |
| CNC(=O)ON=C(SC)C(=O)N(C)C | 100 µM (active) |  |
| CSc1nnc(C(C)(C)C)c(=O)n1N |  | inactive |
| CCOP(=S)(OCC)Oc1cc(C)nc(C(C)C)n1 |  | inactive |
| C=C(C)[C@H]1Cc2c(ccc3c2O[C@@H]2COc4cc(OC)c(OC)cc4[C@@H]2C3=O)O1 | 12.8 µM (active) |  |
| CCCCOC(=O)[C@@H](C)Oc1ccc(Oc2ccc(C#N)cc2F)cc1 | 99.2 µM (active) |  |
| O=C(O)c1cc(Oc2ccc(C(F)(F)F)cc2Cl)ccc1[N+](=O)[O-] |  | inactive |
| CCC(=O)Nc1ccc(Cl)c(Cl)c1 |  | inactive |
| CC(Oc1cccc(Cl)c1)C(=O)O (stereo not given) |  | inactive |
| CCCOCC(=Nc1ccc(Cl)cc1C(F)(F)F)n1ccnc1 | 100 µM (active) |  |
| Nc1nc(N)nc(NC2CC2)n1 |  | inactive |
| CCCSP(=O)(OCC)Oc1ccc(Br)cc1Cl (stereo not given) | 114 µM (active) |  |
| CNc1cnn(-c2cccc(C(F)(F)F)c2)c(=O)c1Cl |  | inactive |
| CCCSP(=O)(OCC)SCCC |  | inactive |
| CN(C)NC(=O)CCC(=O)O |  | inactive |
| CCOP(=O)(SC(C)CC)N1CCSC1=O (stereo not given) |  | inactive |
| C[Si](Cn1cncn1)(c1ccc(F)cc1)c1ccc(F)cc1 | 57.8 µM (active) |  |
| CSc1nc(NC(C)C)nc(NC(C)C)n1 |  | inactive |
| COP(=O)(NC(C)=O)SC (stereo not given) |  | inactive |
| CC1=NNC(=O)N(/N=C/c2cccnc2)C1 |  | inactive |
| CCCCSP(=O)(SCCCC)SCCCC | 87.3 µM (active) |  |

— PubChem BioAssay (EPA / NIEHS)
